Results as given in PubChem BioAssay (NCATS).
Results filed as inconclusive are left out. A number with no mark means an inactive call. Calls follow the shape of the dose curve; as a rule, active = well fitted curve in the direction sought with a large enough effect; inconclusive = small, poorly fitted or top-dose-only effect, or another doubt; inactive = no such curve, though single readings can be large or run the other way. Bridge positions count the residues as written; N and C are the ends. Square brackets hold non-standard residues; d marks the D form. Side chains are listed from the residue outwards. Peptide text beside a SMILES is read from it. * marks the point of attachment. Phg(4-OMe) = COc1ccc([C@H](N)C(=O)O)cc1; d(aIle) = CC[C@H](C)[C@@H](N)C(=O)O; d(aThr) = C[C@@H](O)[C@@H](N)C(=O)O; NMeF = CN[C@@H](Cc1ccccc1)C(=O)O; Isobutyryl = CC(C)C(=O)*

Test: qHTS for activators of dead-cell proteases activity screened against the NCATS CANVASS Library (AID 1347392);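 also: luminescence from protease leaking out of membrane-damaged cells cleaving impermeant substrate; 0% is about no effect; rising signal means more cytotoxicity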
Details: HepG2 cytotoxicity, dead-cell protease luminescence, 5 h; series mostly up to 46.1 µM; activation (cytotoxicity): at the top concentration
Source text: Natural products and their derivatives continue to be wellsprings of nascent therapeutic potential. However, many laboratories have limited resources for biological evaluation, leaving their previously isolated or synthesized compounds largely or completely untested. To address this issue, the Canvass library of natural products was assembled (https://tripod.nih.gov/canvass), in collaboration with academic and industry researchers, for quantitative high-throughput screening (qHTS) across a diverse set of cell-based and biochemical assays. The pure (>85% purity by liquid chromatography/mass spectrometry [LC/MS]) Canvass library of 346 natural products were submitted by 45 academic laboratories and companies around the world. We collected pure natural products to circumvent deconvolution and structure elucidation due to time and resource limitations. The library was formatted into 1536-well plates and evaluated in 50 qHTS (in an 11-pnt concentration series) bioassays with broad scope of disease-relevant mechanisms. The resulting data set from 50 different assays was then systematically analyzed to identify overall trends and specific natural products with interesting biological activities. Reported herein are the results of each individual qHTS and their corresponding assay protocol. This cytotoxicity assay measures dead-cell protease activity (proteases are released from cells that have lost membrane integrity). A luminogenic cell-impermeant peptide substrate (AAF-aminoluciferin) is used to measure dead-cell protease activity. The amount of luminescence directly correlates with the percentage of cells undergoing cytotoxic stress. National Center for Advancing Translational Sciences (NCATS), Rockville, MD National Institute of Health (NIH), Bethesda, Maryland
Protease-screen assay protocol: 1. In a white-solid bottom 1536-well plate, 5 uL of HepG2 cell suspension was dispensed using a Multidrop Combi (Thermo Fisher Scientific) at a final concentration of 2000 cells / well. 2. The assay plates were incubated for 18 hours at 37C, 5% CO2 to acclimate and attach. 3. […] of compounds (in DMSO; columns 5-48), vehicle control DMSO, and positive control were pin transferred into the assay plates using the Kalypsis pin tool (Wako USA) equipped with a 1536-well pin heads. This yields a final CANVASS compound concentration of 0.4 nM - 95 uM. 4. The assay plates were incubated for 5 hours at 37C, 5% CO2. 5. After compound treatment, 5 uL per well of CytoTox-Glo (Promega) reagent was added using the BioRAPTR dispenser. 6. The assay plates were incubated for 15 min at room temperature. 7. The luminescence readout was obtained using the ViewLux plate reader (PerkinElmer) using a clear emission filter, 2x binning, 1 sec exposure settings.

Row | SMILES | activation (cytotoxicity)
1 | CC[C@H](C)[C@H]1NC(=O)[C@@H](NC(=O)C(C)C)[C@@H](C)OC(=O)[C@H](COC(=O)CNC(C)=O)NC(=O)[C@@H]([C@@H](C)O)NC(=O)[C@H](Cc2ccccc2)N(C)C(=O)[C@H](c2ccc(OC)cc2)NC1=O (Isobutyryl-T[d(aIle)][Phg(4-OMe)][NMeF][d(aThr)]S([Gly-Ac]); ester 1-C) | 1.02%
2 | CCC(C)=C1OC(=O)[C@H](C)[C@H](O)[C@H](Cc2cccnc2)NC(=O)C(NC(=O)c2ncccc2O)C(C)OC1=O (stereo not given in full) | -1.77%
3 | C/C(=C\[C@H](C)C(=O)/C=C/CC1CC(=O)NC(=O)C1)[C@@H]1OC(=O)CCCC/C=C/[C@H](O)[C@@H](O)[C@@H]1C | 2.54%
4 | COC(=O)[C@@]1(C)CCC[C@]2(C)c3cc(OC)ccc3CC[C@@H]12 | -0.751%
5 | CO[C@@H]1[C@H](O)[C@@H](C)O[C@@H](OC[C@@H]2C(C)OC(=O)/C=C/[C@H](C)C(O[C@@H]3O[C@H](C)CC4(OC(=O)O[C@@H]4C)C3O)[C@@H](C)CC(C)C(=O)/C=C/[C@H]3OC23)[C@@H]1OC (stereo not given in full) | 3.48%
6 | CC[C@@H]1C[C@@]2(CC)OC(=O)[C@@]3(CC)[C@H](CC)[C@@H]1[C@@H]23 | 5%
7 | CC(C)=CCC[C@]1(C)[C@H]2CC(=O)[C@@]3(CO3)[C@@H]1C2 | 1.4%
8 | C[C@]12CCC[C@](C)(C(=O)O)[C@@H]1CC[C@@]1(C)c3cocc3CC[C@H]21 | -0.951%
9 | C/C=C(/C)c1c(Cl)c(O)c(C)c2c1Oc1c(Cl)c(O)c(Cl)c(C)c1C(=O)O2 | 2.33%
10 | C[C@@]12CCC[C@@](C)(C(=O)O)[C@H]1CC[C@@]13C[C@@H](CC[C@H]12)[C@](C)(O)C3 | 1.07%
11 | CC(=O)O[C@H]1c2ccccc2-c2c3c(cc4c2[C@@H]1N(C(C)=O)CC4)OCO3 | -1.05%
12 | CN1CCc2cc3c(c4c2C1(C)C(=O)c1cc(O)ccc1-4)OCO3 (stereo not given) | -3%
13 | COc1cc2c(cc1OC)[C@@H](c1ccc3c(c1)OCO3)C(C)[C@@H](C)C2=O (stereo not given in full) | -0.0729%
14 | C/C=C1/C2=CCCN3C(=O)O[C@H]([C@H]1O)[C@H]23 | -0.406%
15 | C/C(=C\CC[C@@H](C)[C@H]1CC[C@]2(C)C3=CCC4C(C)(C)[C@@H](O)C[C@@H](O)[C@]4(C)C3[C@H](O)C[C@@]12C)CO (stereo not given in full) | -2.04%
16 | CN1CC[C@@]2([C@@]34CCN(C)[C@@H]3Nc3ccccc34)c3ccccc3N[C@@H]12 | 0.242%
17 | Cc1occ2c1C(=O)c1c(cc(O)c(O)c1O)C2=O | 0.059%
18 | CC(=O)c1c(C)cc2c(c1O)C(=O)c1c(O)cc(O)cc1C2=O | 1.72%
19 | CN1CC[C@]2(c3cccc4c3N[C@H]3N(C)CC[C@@]43[C@]34CCN(C)[C@H]3Nc3ccccc34)c3ccccc3N[C@H]12 | 8.63%
20 | COc1ccc([C@@H]2CC(=O)c3c(cc(O)c(C/C=C(\C)CCC=C(C)C)c3O)O2)cc1 | -1.61% [at 9.19 µM]

Row | SMILES | activation (cytotoxicity)
21 | CC1=C(C)C(=O)OC(C(C)C2(O)CCC3C4C5OC5C5(O)CC=CC(=O)C5(C)C4CCC32C)C1 (stereo not given) | 2%
22 | C=CC(CCCCC)C1C(=O)NC(=O)C1C(=O)C1C2C(C)CC(C(=O)O)CC2CC1(O)C(=O)/C=C/C (stereo not given) | -2.84%
23 | COc1c(O)cc(O)c2c(=O)cc(-c3ccccc3)oc12 | -2.13%
24 | COc1ccc([C@@H]2c3cc4c(cc3C(=O)C(C)C2C)OCO4)cc1OC (stereo not given in full) | 0.342%
25 | COC(=O)c1cc2cc3c(c(O)c2c(=O)o1)OC1(CC3)CC2=C(O1)C(=O)c1c(O)c(OC)cc(OC)c1C2=O (stereo not given) | 5.28%
26 | C[n+]1cc2cc(C(N)=O)[nH]c3c(=N)c(Cl)c(N)c1c23 | 1.69%
27 | COC(=O)c1cccc2oc(-c3cccc4oc(-c5c(C)cccc5O)nc34)nc12 | 2.74%
28 | COC(=O)[C@@]12Oc3cccc(O)c3C(O)=C1C(=O)C[C@H](C)[C@H]2O | 1.03% [at 91.4 µM]
29 | C[C@@]1(CCC(=O)Nc2c(O)ccc(C(=O)O)c2O)C(=O)C=C[C@]23C[C@H]4C[C@H](O[C@@]4(C)C2)C31 (stereo not given in full) | -0.593%
30 | CO[C@H]1/C=C/CCCCC(=O)O[C@@H](/C(C)=C/[C@H](C)C(=O)C[C@H](O)CC2CC(=O)NC(=O)C2)[C@@H](C)C1 | 2.57%
31 | C/C=C(/C)c1c(Cl)c(OC)c(C)c2c1Oc1c(Cl)c(O)c(Cl)c(C)c1C(=O)O2 | 4.98%
32 | CC(C)=CC[C@H]1C[C@@]2(CC=C(C)C)C(=O)[C@](CC=C(C)C)(C(=O)C(C(=O)c3ccccc3)=C2O)C1(C)C | 2.91%
33 | C[C@@]12CCC[C@@](C)(C(=O)OP(=O)(O)OC[C@H]3O[C@@H](n4cnc5c(N)ncnc54)[C@H](O)[C@@H]3O)[C@H]1C[C@@H](O)[C@@]13C[C@@H](CC[C@@H]21)[C@](C)(O)C3 | 0.587%
34 | CC[C@H](O)CCCCC[C@@H]1NC(=O)[C@H]2CCCCN2C(=O)[C@H]([C@H](C)CC)NC(=O)[C@H](Cc2cn(OC)c3ccccc23)NC1=O | 0.105%
35 | C/C=C/c1cc2c(c(=O)o1)C(=O)[C@@H](O)[C@H](C)O2 | -0.945%
36 | C/C(=C\[C@@H](C)CC/C=C/CC/C=C/C(=O)O)[C@H](O)[C@H](C)C(=O)CCCC1CC(=O)NC(=O)C1 | 2.05%
37 | COC12OC1(C13OC1(OC)C(=O)c1cc4cc(C)oc(=O)c4c(O)c1C3O)C(O)c1c(cc3cc(C)oc(=O)c3c1O)C2=O (stereo not given) | 1.76%
38 | COc1cc2ccc(=O)oc2c(O)c1O[C@@H]1O[C@H](CO)[C@@H](O)[C@H](O)[C@H]1O | -1.05% [at 27.5 µM]
39 | CC1(C)CC[C@]2(CO)CC[C@]3(C)C(=CCC4[C@@]5(C)CC[C@H](O)C(C)(C)C5CC[C@]43C)C2C1 (stereo not given in full) | -0.639%
40 | CO[C@@H](C[C@@H](C)[C@@H](O)/C=C/C=C/CNC(=O)C(C)(C)[C@H](O)\C(C)=C/C=C\C=C\Cc1cnco1)[C@]1(O)[C@@H](C)C(=O)N(C)[C@@]12COC2=O | -0.803%
